The source of these data is PubChem BioAssay (NCI).

Structures are written as SMILES. The panel holds about 79,000 compounds, 15% with a hit somewhere; the sample as a whole holds those more often. Values without a mark were called inactive. The source made the active and inactive calls. Cut-off read from the data, not from the text of the source: active = growth inhibition above about 70%; inactive = the rest.

The nature of assay [1]: NCI Yeast Anticancer Drug Screen. Data for the rad50 strain (AID 155).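 Note: 0% = growth of vehicle-only cultures of the same strain.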 The settings on record: S. cerevisiae rad50 strain growth inhibition, active compounds read high. The method, boiled down: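 Genetically altered yeast (DNA repair pathway); compound treatment; growth inhibition vs vehicle ctrl.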
Assay [2] in a line: NCI Yeast Anticancer Drug Screen. Data for the mec2-1 strain (AID 157). The settings on record: S. cerevisiae mec2-1 strain, active compounds read high. A digest of the protocol:
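Mutant yeast (mec2-1) grown with compound; growth inhibition relative to vehicle control reported.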

Assay [3] is described as follows: NCI Yeast Anticancer Drug Screen. Data for the sgs1 mgt1 strain (AID 161).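 Note: 0% = growth of cultures given vehicle only.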 The conditions noted are these: S. cerevisiae sgs1 mgt1 strain, active compounds read high. The method, boiled down: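 Yeast cells carrying a defined DNA-repair defect were exposed to test compounds. Growth inhibition was measured relative to vehicle-treated controls.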
Assay [4] in a line: NCI Yeast Anticancer Drug Screen. Data for the cln2 rad14 strain (AID 165).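 Note: 0% = growth equal to vehicle treated cultures.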 The settings on record: S. cerevisiae cln2 rad14 strain, active compounds read high. The method, boiled down:
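Readout is yeast growth inhibition versus vehicle-treated controls, using a strain with cln2 and rad14 alterations exposed to compound.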

The nature of assay [5]: NCI Yeast Anticancer Drug Screen. Data for the bub3 strain (AID 167). The conditions noted are these: S. cerevisiae bub3 mutant strain, active compounds read high. The method, boiled down:
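Yeast carrying a defined mutation is treated with each compound, and growth is compared with that of vehicle-exposed cells to give inhibition.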

The nature of assay [6]: NCI Yeast Anticancer Drug Screen. Data for the mlh1 rad18 strain (AID 175). The settings on record: S. cerevisiae mlh1 rad18 strain growth inhibition, active compounds read high. The method, boiled down: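 Genetically defined yeast (DNA repair-deficient) exposed to compounds; growth inhibition determined relative to vehicle.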
The mark [7] stands for this setting: at 5.0 µM (retest, dose inferred, filed as 0.5).
Setting [8] is: at 50.0 µM (retest, dose inferred, filed as 5.0).

On to `Cc1c(O)ccc(C(=O)CCl)c1O`, for which the growth inhibition is -147% in assay [1] (setting [7]); 38% in assay [1] (setting [8]); 58.8% in assay [1] (at 50.0 µM); -44% in assay [2] (setting [7]); 5% in assay [2] (setting [8]); 61.6% in assay [2] (at 50.0 µM). Moreover, the growth inhibition in assay [3] (setting [7]) was -53%; in assay [3] (setting [8]), 42%; in assay [3] (at 50.0 µM), 60.4%; in assay [4] (setting [7]), -55%; in assay [4] (setting [8]) it was -11%; in assay [4] (at 50.0 µM) it was 12.9%. Besides, the growth inhibition in assay [5] (setting [7]) is -69%; in assay [5] (setting [8]), -3%; in assay [5] (at 50.0 µM), 41.4%; in assay [6] (setting [7]), -111%; in assay [6] (setting [8]) it was 33%; in assay [6] (at 50.0 µM), 68.3%.

With `COc1ccccc1/C=C/c1ccnc2ccccc12`, the growth inhibition in assay [1] (setting [7]) was 31%; in assay [1] (setting [8]) it was 97% (active); in assay [1] (at 50.0 µM), 72.7% (active); in assay [2] (setting [7]), 15%; in assay [2] (setting [8]), 97% (active); in assay [2] (at 50.0 µM), 90.2% (active). Moreover, the growth inhibition in assay [3] (setting [7]) is 24%; in assay [3] (setting [8]), 98% (active); in assay [3] (at 50.0 µM), 88% (active); in assay [4] (setting [7]), 13%; in assay [4] (setting [8]) it was 84% (active); in assay [4] (at 50.0 µM) it was 65.1%. Moreover, the growth inhibition in assay [5] (setting [7]) was 24%; in assay [5] (setting [8]) it was 97% (active); in assay [5] (at 50.0 µM), 84.8% (active); in assay [6] (setting [7]), 24%; in assay [6] (setting [8]), 96% (active); in assay [6] (at 50.0 µM), 91.7% (active).

For the molecule `CCOc1ccc(C(OC)OC)cc1[N+](=O)[O-]`, the growth inhibition in assay [1] (setting [7]) is 3%; in assay [1] (setting [8]), -7%; in assay [1] (at 50.0 µM), -12.1%; in assay [2] (setting [7]), -1%; in assay [2] (setting [8]), 3%; in assay [2] (at 50.0 µM), -6.9%. For the same molecule, the growth inhibition was -11% in assay [3] (setting [7]); -7% in assay [3] (setting [8]); -25.1% in assay [3] (at 50.0 µM); -4% in assay [4] (setting [7]); 0% in assay [4] (setting [8]); 87.5% (active) in assay [4] (at 50.0 µM). For the same molecule, the growth inhibition was 0% in assay [5] (setting [7]); 1% in assay [5] (setting [8]); -0.8% in assay [5] (at 50.0 µM); -1% in assay [6] (setting [7]); -7% in assay [6] (setting [8]); 10% in assay [6] (at 50.0 µM).

As to `Cc1cc(NC(=S)SCc2ccc(F)cc2)c([N+](=O)[O-])cc1C`, the growth inhibition in assay [1] (setting [7]) is 57%; in assay [1] (setting [8]) it was 98% (active); in assay [1] (at 50.0 µM), 98.7% (active); in assay [2] (setting [7]), 36%; in assay [2] (setting [8]), 99% (active); in assay [2] (at 50.0 µM) it was 98.8% (active). For the same molecule, the growth inhibition in assay [3] (setting [7]) is 87% (active); in assay [3] (setting [8]), 99% (active); in assay [3] (at 50.0 µM), 98.5% (active); in assay [4] (setting [7]), 19%; in assay [4] (setting [8]), 97% (active); in assay [4] (at 50.0 µM), 98.8% (active). The growth inhibition in assay [5] (setting [7]) is 48%; in assay [5] (setting [8]), 92% (active); in assay [5] (at 50.0 µM) it was 99% (active); in assay [6] (setting [7]), 94% (active); in assay [6] (setting [8]), 98% (active); in assay [6] (at 50.0 µM), 99.1% (active).

Consider `CCOC(=O)C1C(c2cccc(OC)c2O)c2cc3c(cc2OC1(C)N1CCCC1)OCO3` (configuration not stated), for which the growth inhibition was -3% in assay [1] (setting [7]); 21% in assay [1] (setting [8]); 31.2% in assay [1] (at 50.0 µM); 1% in assay [2] (setting [7]); 15% in assay [2] (setting [8]); 16.4% in assay [2] (at 50.0 µM). Also, the growth inhibition was -2% in assay [3] (setting [7]); 39% in assay [3] (setting [8]); 34.5% in assay [3] (at 50.0 µM); -5% in assay [4] (setting [7]); -4% in assay [4] (setting [8]); 2.55% in assay [4] (at 50.0 µM). Moreover, the growth inhibition is 1% in assay [5] (setting [7]); 25% in assay [5] (setting [8]); 24.9% in assay [5] (at 50.0 µM); -4% in assay [6] (setting [7]); 27% in assay [6] (setting [8]); 50.5% in assay [6] (at 50.0 µM).

Turning to `C=CCc1ccc(OC(=O)CCl)c(OC)c1`, the growth inhibition in assay [1] (setting [7]) is 1%; in assay [1] (setting [8]) it was 23%; in assay [1] (at 50.0 µM), 64.8%; in assay [2] (setting [7]) it was 1%; in assay [2] (setting [8]) it was 9%; in assay [2] (at 50.0 µM) it was 27.8%. The growth inhibition in assay [3] (setting [7]) was -1%; in assay [3] (setting [8]) it was 5%; in assay [3] (at 50.0 µM) it was 12.6%; in assay [4] (setting [7]), 2%; in assay [4] (setting [8]), 8%; in assay [4] (at 50.0 µM) it was 28.8%. Further, the growth inhibition in assay [5] (setting [7]) was -2%; in assay [5] (setting [8]) it was 3%; in assay [5] (at 50.0 µM), 18.6%; in assay [6] (setting [7]), 0%; in assay [6] (setting [8]), 26%; in assay [6] (at 50.0 µM) it was 81.7% (active).

In the case of `Cc1ccc(-c2c3nc(c(-c4ccc(C)cc4)c4ccc([nH]4)c(-c4ccc(C)cc4)c4nc(c(-c5ccncc5)c5ccc2[nH]5)C=C4)C=C3)cc1.Cc1ccc(-c2c3nc(c(-c4ccc(C)cc4)c4ccc([nH]4)c(-c4ccc(C)cc4)c4nc(c(-c5ccncc5)c5ccc2[nH]5)C=C4)C=C3)cc1.O=S(=O)([O-])C(F)(F)F.[Pt+2].c1ccc([PH+](CCC[PH+](c2ccccc2)c2ccccc2)c2ccccc2)cc1`, the growth inhibition was 19% in assay [1] (setting [7]); 62% in assay [1] (setting [8]); 48.8% in assay [1] (at 50.0 µM); 13% in assay [2] (setting [7]); 42% in assay [2] (setting [8]); 36.8% in assay [2] (at 50.0 µM). The growth inhibition in assay [3] (setting [7]) was 13%; in assay [3] (setting [8]) it was 71% (active); in assay [3] (at 50.0 µM), 50.4%; in assay [4] (setting [7]), 3%; in assay [4] (setting [8]), 45%; in assay [4] (at 50.0 µM), -44.6%. The growth inhibition in assay [5] (setting [7]) was 10%; in assay [5] (setting [8]), 63%; in assay [5] (at 50.0 µM) it was 38.8%; in assay [6] (setting [7]) it was 14%; in assay [6] (setting [8]), 60%; in assay [6] (at 50.0 µM), 68.5%.

`Cc1ccc(S(=O)(=O)NCCCOS(=O)(=O)c2ccc(C)cc2)cc1`: the growth inhibition in assay [1] (setting [7]) was 20%; in assay [1] (setting [8]) it was 46%; in assay [1] (at 50.0 µM), 22.8%; in assay [2] (setting [7]) it was 16%; in assay [2] (setting [8]), 33%; in assay [2] (at 50.0 µM), 0.15%. Also, the growth inhibition is 34% in assay [3] (setting [7]); 65% in assay [3] (setting [8]); 28.9% in assay [3] (at 50.0 µM); 34% in assay [4] (setting [7]); 63% in assay [4] (setting [8]); 29.9% in assay [4] (at 50.0 µM). Also, the growth inhibition in assay [5] (setting [7]) was 37%; in assay [5] (setting [8]), 66%; in assay [5] (at 50.0 µM), 29.4%; in assay [6] (setting [7]) it was 15%; in assay [6] (setting [8]), 53%; in assay [6] (at 50.0 µM), 45.9%.

Turning to `O.O.O=Cc1cc(Br)cc(Br)c1O.O=Cc1cc(Br)cc(Br)c1O.[Co]`, the growth inhibition is 58% in assay [1] (setting [7]); 99% (active) in assay [1] (setting [8]); 99.2% (active) in assay [1] (at 50.0 µM); 25% in assay [2] (setting [7]); 99% (active) in assay [2] (setting [8]); 96.7% (active) in assay [2] (at 50.0 µM). Also, the growth inhibition was 37% in assay [3] (setting [7]); 89% (active) in assay [3] (setting [8]); 99% (active) in assay [3] (at 50.0 µM); 15% in assay [4] (setting [7]); 99% (active) in assay [4] (setting [8]); 89.5% (active) in assay [4] (at 50.0 µM). Further, the growth inhibition in assay [5] (setting [7]) was 53%; in assay [5] (setting [8]) it was 99% (active); in assay [5] (at 50.0 µM), 90.5% (active); in assay [6] (setting [7]) it was 79% (active); in assay [6] (setting [8]) it was 99% (active); in assay [6] (at 50.0 µM) it was 99.2% (active).
